Assay [1] is described as follows: Stat Signaling Pathway (AID 446).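 Further: ME-180 cervical cancer cells given 40 pM IL-6 alongside compound; SIE-controlled beta-lactamase reporter measured as 460/530 nm FRET emission ratio; on the % scale 0 is the no-effect control and ±100 the full control effect.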 The procedure, abridged: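 ME-180 SIE-bla cells; overnight plating; cpd + IL-6 40 pM, 5 h, 37 C; LiveBLAzer 2.5 h RT; 460/530 nm emission ratio. Normalized to 300 pM IL-6 and 125 nM JAK inhibitor controls.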
Assay [2] addresses Glucocorticoid receptor (Homo sapiens) (UniProt P04150). Description: GR-GFP Redistribution (AID 450;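 active means compounds whose dose series gives a full or clear partial fitted curve of increased nuclear translocation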; further: potency means the concentration at half of the fitted maximal effect). Particulars: U2OS GR-GFP nuclear translocation, laser cytometry, 2 h.
Assay [3] shares this target. Description: GR-EFC Redistribution (AID 451; calls by dose curve; further: potency means the concentration at half of the fitted maximal effect). The note with it: CHO-K1 GR-EFC translocation, beta-gal luminescence, 2 h. The procedure, abridged:
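Translocation of GR-ED fusion to nuclear EA restores b-gal, read by luminescence after 1 h room-temperature detection. Engineered CHO-K1 biosensor cells, 1,000/well, exposed 2 h at 37 C to titrations up to 46 uM final.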

Assay [4] deals with Mitogen-activated protein kinase 10 (Mus musculus) (UniProt Q61831). Description: JNK3 AlphaScreen Assay (AID 530).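 Further: kinase came from lysate of stimulated human HepG2 cells; signal reports phosphorylation of biotinylated GST-cJun 1-79 at Ser73 with 10 µM ATP; on the % scale 0 is the no-effect control and ±100 the full control effect.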 The procedure, abridged: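 Room-temperature AlphaScreen kinase assay; pre-activated HepG2 lysate as JNK3 source, biotin-GST-cJun(1-79) substrate, 10 uM ATP, compound 15 min preincubation.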
In general terms: In Alpha technology, singlet oxygen from a donor bead excites a nearby acceptor bead.

For assay [5], the target named is 3',5'-cyclic-AMP phosphodiesterase 4B (Homo sapiens) (UniProt Q07343). Description: qHTS Assay for Inhibitors of PDE-IV (AID 607; active means well fitted activation curve with a large enough effect in the main read-out, with a control signal flat, not every such curve was filed as active; further: % of control where 0% means no effect). The procedure, abridged:
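ACTOne HEK293 cells carry a modified cAMP-gated CNG channel and express endogenous PDE4; plated 1000 cells/well, compounds up to 22.9 uM final. Membrane-potential dye fluorescence (ex 535/em 590) was read; parental cells received 10 uM forskolin + 100 uM RO 20-1724.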

Assay [6] is described as follows: Cell Viability - N2a (AID 540; active means well fitted curve in the direction sought with a large enough effect; an effect the other way counts as inactive or inconclusive;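 further: plate controls were DMSO alone for no effect and tamoxifen control for full effect; nearly all actives have a fitted effect of over 45% in size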). The procedure, abridged: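 Mouse neuroblastoma N2a cells (1500/well) were preincubated 5 hr at 37 °C, then exposed to compounds for 40 hr at 37 °C in complete medium. Viability was read as intracellular ATP by CellTiter-Glo luminescence; AC50 from Hill fits.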
A short description of assay [7]: Cell Viability - HUV-EC-C (AID 542; active means well fitted curve in the direction sought with a large enough effect; an effect the other way counts as inactive or inconclusive; further: on the % scale 0 is the no-effect control and ±100 the full control effect; nearly all actives have a fitted effect of over 35% in size). The procedure, abridged:
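HUV-EC-C normal human vascular endothelial cells, 1000 cells/well, pre-incubated 5 hr at 37 °C, then exposed to compounds for 40 hr at 37 °C in complete medium. Viability measured as intracellular ATP by CellTiter-Glo luminescence; AC50 from Hill fits.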

Assay [8] in a line: Cell Viability - H-4-II-E (AID 543; active means well fitted curve in the direction sought with a large enough effect; an effect the other way counts as inactive or inconclusive; further: on the % scale 0 is the no-effect control and ±100 the full control effect; nearly all actives have a fitted effect of over 35% in size). The essentials:
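Rat hepatoma H-4-II-E cells (1500/well) were plated, incubated 5 hr at 37 °C, then exposed to compounds for 40 hr at 37 °C. Cellular ATP was read by CellTiter-Glo luminescence; AC50 came from Hill-equation fits of concentration-response data.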

A short description of assay [9]: Cell Viability - Renal Proximal Tubule (AID 545; active means well fitted curve in the direction sought with a large enough effect; an effect the other way counts as inactive or inconclusive;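 further: 0% = DMSO only and -100% = 100 µM tamoxifen; nearly all actives have a fitted effect of over 40% in size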). Particulars: renal proximal tubule cells viability, primary cells of rat origin; activity change, negative = cytotoxicity: at 91.7 µM (top of the series). The procedure, abridged:
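Primary rat renal proximal tubule cells (1000/well) were treated with compounds for 40 hr at 37 °C in complete medium. Intracellular ATP was measured by CellTiter-Glo luminescence, and AC50 values came from Hill-equation fits of concentration-response data.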

Assay [10] can be described thus: Cell Viability - Mesenchymal (AID 546; active means well fitted curve in the direction sought with a large enough effect; an effect the other way counts as inactive or inconclusive;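 further: cells exposed to compound for 40 hours before reading; 0% = DMSO only and -100% = 100 µM tamoxifen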). Particulars: mesenchymal cells viability, qHTS; activity change, negative = cytotoxicity: at 91.7 µM (top of the series). The procedure, abridged:
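AC50 values reflect the drop in intracellular ATP in a human kidney mesenchymal line derived from normal glomeruli. Treatment lasts 40 hr at 37 °C in complete medium, and the signal comes from CellTiter-Glo luminescence.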

Values joined by “and” are separate entries in the source; they are usually repeats but may differ in a detail not shown here. Equal entries are not always repeated. Values without a mark were called inactive. Inconclusive results are not listed. Active and inactive are the calls of the source. Unless noted, the call rests on the fitted dose curve; in most records, active means well fitted curve in either direction with a large enough effect (not every such curve was filed as active); inconclusive means small, poorly fitted or top-dose-only effect, or another doubt; inactive means flat fitted curve, though single readings scatter. A value given as a limit tells only on which side of the number the result lay.

Chain of Glucocorticoid receptor (Homo sapiens) (P04150 whole entry, looked up): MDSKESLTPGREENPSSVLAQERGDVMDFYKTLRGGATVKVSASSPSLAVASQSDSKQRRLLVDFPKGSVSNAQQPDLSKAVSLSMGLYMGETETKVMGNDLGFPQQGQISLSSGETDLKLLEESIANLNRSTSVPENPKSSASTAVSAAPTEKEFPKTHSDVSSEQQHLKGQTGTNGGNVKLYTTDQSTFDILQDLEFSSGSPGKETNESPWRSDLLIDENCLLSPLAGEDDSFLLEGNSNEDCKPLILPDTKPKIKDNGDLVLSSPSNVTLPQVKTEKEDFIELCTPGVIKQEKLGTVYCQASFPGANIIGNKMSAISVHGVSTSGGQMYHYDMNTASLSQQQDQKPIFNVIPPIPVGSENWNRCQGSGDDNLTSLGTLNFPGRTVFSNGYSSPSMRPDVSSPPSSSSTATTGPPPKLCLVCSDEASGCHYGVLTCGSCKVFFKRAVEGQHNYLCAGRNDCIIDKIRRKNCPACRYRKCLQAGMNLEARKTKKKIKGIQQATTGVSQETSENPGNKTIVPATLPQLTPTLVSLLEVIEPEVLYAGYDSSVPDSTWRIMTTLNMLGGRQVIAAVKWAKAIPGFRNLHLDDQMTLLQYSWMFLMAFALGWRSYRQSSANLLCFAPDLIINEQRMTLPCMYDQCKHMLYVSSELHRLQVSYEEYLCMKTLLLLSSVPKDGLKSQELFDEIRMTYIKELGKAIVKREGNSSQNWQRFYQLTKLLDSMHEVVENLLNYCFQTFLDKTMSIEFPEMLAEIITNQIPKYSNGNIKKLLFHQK
Chain of 3',5'-cyclic-AMP phosphodiesterase 4B (Homo sapiens) (Q07343 whole entry, looked up): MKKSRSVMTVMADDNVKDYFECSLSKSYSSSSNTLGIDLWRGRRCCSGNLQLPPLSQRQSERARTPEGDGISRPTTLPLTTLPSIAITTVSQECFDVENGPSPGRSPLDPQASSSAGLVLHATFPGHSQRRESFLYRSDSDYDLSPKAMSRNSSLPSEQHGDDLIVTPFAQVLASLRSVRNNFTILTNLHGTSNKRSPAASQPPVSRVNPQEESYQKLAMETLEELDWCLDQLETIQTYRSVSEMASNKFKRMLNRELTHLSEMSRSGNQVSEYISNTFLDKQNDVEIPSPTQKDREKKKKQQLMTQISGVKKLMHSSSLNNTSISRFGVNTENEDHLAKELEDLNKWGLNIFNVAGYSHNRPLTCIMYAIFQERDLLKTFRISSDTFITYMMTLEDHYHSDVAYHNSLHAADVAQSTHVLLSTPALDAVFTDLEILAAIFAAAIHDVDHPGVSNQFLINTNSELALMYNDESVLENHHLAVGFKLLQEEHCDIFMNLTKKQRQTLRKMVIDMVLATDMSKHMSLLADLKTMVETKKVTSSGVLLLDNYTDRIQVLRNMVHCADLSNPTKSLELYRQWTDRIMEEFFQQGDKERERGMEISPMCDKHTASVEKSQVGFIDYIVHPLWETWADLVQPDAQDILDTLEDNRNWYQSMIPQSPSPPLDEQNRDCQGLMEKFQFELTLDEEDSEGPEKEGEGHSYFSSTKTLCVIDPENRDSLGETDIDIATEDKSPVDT

`CC(C)(C)NCC(O)c1cc(O)cc(O)c1` (configuration not stated): the call in assay [1] was inactive.

For `COc1ccc2c(c1OC)C(=O)O[C@@H]2[C@H]1c2c(cc3c(c2OC)OCO3)CCN1C`, the outcome in [1] was inactive. In addition, the Potency in [2] was > 46 µM and > 20.6 µM; in assay [3], above 46 µM.

For the compound `C#CCN(C)CCCOc1ccc(Cl)cc1Cl`, the call in assay [1] was inactive. For the same compound, the Potency in [2] is > 46 µM and > 20.6 µM; in assay [3], > 46 µM and > 20.6 µM. The Potency entry in [4] and in [5] was “inactive” in each case.

Consider `COCCOC(=O)C1=C(C)NC(C)=C(C(=O)OC(C)C)C1c1cccc([N+](=O)[O-])c1` (configuration not stated), for which the call in assay [1] was inactive. In addition, the Potency in assay [2] is above 20.6 µM.

With `Cc1ccc(S(=O)(=O)NC(=O)NN2CCCCCC2)cc1`, the call in assay [1] was inactive. Also, the Potency was > 46 µM and > 20.6 µM in assay [2]; > 46 µM and > 20.6 µM in assay [3]. Moreover, the Potency result in [4] and in assay [5] was “inactive” each time.

Regarding `CCCCNC(=O)NS(=O)(=O)c1ccc(C)cc1`, the compound was called inactive in [1] and in [6]. Further, the Potency in assay [2] was > 46 µM and > 20.6 µM; in assay [3], > 46 µM and > 20.6 µM. The Potency entry in assay [4], in assay [7], in assay [8], in assay [10] and in assay [5] was “inactive” throughout. For the same compound, the activity change, negative = cytotoxicity in [9] is -6.67%.

For the compound `CN(C)[C@@H]1C(=O)C(C(N)=O)=C(O)[C@@]2(O)C(=O)C3=C(O)c4c(O)ccc(Cl)c4[C@@H](O)[C@H]3C[C@@H]12`, in assay [1], the compound was classed as inactive. In assay [2], the Potency was above 20.6 µM.

Turning to `c1ccc2c(c1)CCCC2C1=NCCN1` (configuration not stated), the compound was classed as inactive in assay [1].

For the compound `CC(=O)OC(C)C[N+](C)(C)C` (configuration not stated), the result in assay [1] was inactive. In assay [2], the Potency was above 20.6 µM.

In the case of `Cc1nc2sccn2c(=O)c1CCN1CCC(=C(c2ccc(F)cc2)c2ccc(F)cc2)CC1`, in assay [1], the compound was called inactive. Also, the Potency in [2] is > 46 µM and > 20.6 µM; in assay [3], above 46 µM. Further, the Potency entry in assay [4] is “inactive”.

In the case of `Cc1nc2c([nH]1)c(=O)n(C)c(=O)n2Cc1ccco1`, the compound was called inactive in assay [1]. Moreover, the Potency in assay [2] and in [3] was above 46 µM in each case. In addition, the Potency entry in assay [4] and in assay [5] was “inactive” throughout.

Consider `CCN(CC)CCNC(=O)c1cc(S(C)(=O)=O)ccc1OC`, for which the result in assay [1] was inactive. For the same compound, the Potency in assay [2] was > 46 µM and > 20.6 µM; in [3] it was > 46 µM and > 20.6 µM. Moreover, the Potency result in assay [4] and in assay [5] was “inactive” in each case.

Regarding `C[C@]12CCC(=O)C=C1CC[C@@H]1[C@@H]2C(=O)C[C@@]2(C)[C@H]1CC[C@]2(O)C(=O)CO`, in assay [1], the result was inactive. For the same compound, in assay [2], the Potency is 0.818 µM (active).

For the compound `CC(=O)OCC1=C(C(=O)O)N2C(=O)[C@@H](NC(=O)Cc3cccs3)[C@H]2SC1`, in assay [1], the compound was called inactive. For the same compound, the Potency in assay [2] was above 20.6 µM.

For the compound `Cc1nnc(SCC2=C(C(=O)O)N3C(=O)[C@@H](NC(=O)Cn4cnnn4)[C@H]3SC2)s1`, the result in assay [1] was inactive.

For `CO[C@@]1(NC(=O)CSCC#N)C(=O)N2C(C(=O)O)=C(CSc3nnnn3C)CS[C@@H]21`, the compound was called inactive in assay [1]. Besides, in assay [2], the Potency was above 20.6 µM.

As to `CN(C)CC/C=C1\c2ccccc2COc2ccccc21`, in assay [1], the outcome was inactive. The Potency was > 46 µM and > 20.6 µM in [2]; > 46 µM and > 20.6 µM in assay [3]. Besides, the Potency result in assay [4] and in assay [5] was “inactive” throughout.

Take `CCCN(CCC)C(=O)C(CCC(=O)O)NC(=O)c1ccccc1` (configuration not stated): in [1], the compound was classed as inactive. Also, the Potency in assay [2] is above 20.6 µM.

On to `COc1cc(C(=O)OCCCN2CCCN(CCCOC(=O)c3cc(OC)c(OC)c(OC)c3)CC2)cc(OC)c1OC`, for which, in assay [1], the compound was called inactive. For the same compound, the Potency in [2] was > 46 µM and > 20.6 µM; in [3], > 46 µM and > 20.6 µM. Besides, the Potency entry in [4] and in [5] was “inactive” each time.

In the case of `C[C@]12CCC(=O)C=C1CC[C@@H]1[C@@H]2CC[C@@]2(C)[C@H]1CC[C@]2(O)C(=O)CO`, in assay [1], the compound was classed as inactive. Moreover, the Potency in [2] is 0.0458 µM (active).

Turning to `CCCCNc1c(C(=O)OCC)c(C)nc2c1cnn2CC`, the compound was called inactive in assay [1]. Besides, the Potency in assay [2] is > 46 µM and > 20.6 µM; in [3] it was > 46 µM and > 20.6 µM. Further, the Potency entry in assay [4] was “inactive”.

For `C[C@]12C=CC(=O)C=C1CC[C@H]1[C@@H]3C[C@@H](O)[C@](O)(C(=O)CO)[C@@]3(C)C[C@H](O)[C@@]12F`, the compound was classed as inactive in assay [1]. In addition, the Potency in assay [2] is 0.148 µM (active).

Take `COc1ccc(CN(CCN(C)C)c2ccccn2)cc1`: the result in assay [1] and in [6] was inactive. Also, the Potency is > 46 µM and > 20.6 µM in assay [2]; > 46 µM and > 20.6 µM in assay [3]. Moreover, the Potency result in assay [4], in [7], in assay [8], in [10] and in [5] was “inactive” in each case. Besides, the activity change, negative = cytotoxicity in [9] was 7.61%.

(Values after PubChem BioAssay (NCATS).)
